# Data: the supplement of paper PMC10981050
# Where “and” joins values, the source holds several entries; their conditions need not be identical. Equal values may be shown once. Where a name gives a salt, the structure may show the parent alone.
# Columns and labels:
# Assay in all cases: cell viability relative to vehicle control; higher = less cytotoxic
# Conditions in all cases: 10 µM
# K562 = tested on: K562
# Method in brief: (§1)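 Screening covered the Selleck bioactive, kinase and epigenetic probe libraries, less identity-inconsistent compounds, on CRISPR-edited mutant clones and isogenic wild-type clones of four leukaemia lines. Cells, at 2000 per well in 50 µL medium, received a single 10 µM acoustically dispensed dose. After 48 h the supernatant was removed and CellTiter-Glo luminescence was read. Viability was analysed in Genedata Screener as percent of the on-plate vehicle control.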
# MARIMO = tested on: MARIMO
# Method in brief: as §1
# MOLM14 = tested on: MOLM14
# Method in brief: as §1
# OCI-AML2 = tested on: OCI-AML2
# Method in brief: as §1
Compound,cell viability (K562; SRSF2 genotype: SRSF2 P95H/wt),cell viability (K562; SRSF2 genotype: SRSF2 wt/wt) [%],cell viability (MARIMO; SRSF2 genotype: SRSF2 P95H/wt) [%],cell viability (MARIMO; SRSF2 genotype: SRSF2 wt/wt) [%],cell viability (MOLM14; SRSF2 genotype: SRSF2 P95H/wt) [%],cell viability (MOLM14; SRSF2 genotype: SRSF2 wt/wt) [%],cell viability (OCI-AML2; SRSF2 genotype: P95H/wt) [%],cell viability (OCI-AML2; SRSF2 genotype: wt/wt) [%]
O=C1CN(/N=C/c2ccc(-c3ccc([N+](=O)[O-])cc3)o2)C(=O)N1 [Dantrolene sodium hemiheptahydrate],93.8% and 97.3%,104,96.4,104,100,101,100,94.3
C#Cc1cccc(Nc2ncnc3cc4c(cc23)OCCOCCOCCO4)c1 [Icotinib],96.1% and 94%,94.2,92.4,98.3,92.3,98.4,94.9,94.5
C[C@@]12CC[C@@H]3[C@@](CC[C@H]4[C@@]3(C)CCC[C@@]4(C)C(=O)O)(CC1=O)C2 [Iso-Steviol],100% and 92.9%,96.7,99.4,107,95,94.7,88.3,101
CN(CCOc1ccc(CC2SC(=O)NC2=O)cc1)c1ccccn1 (stereo not given) [Rosiglitazone HCl],100% and 101%,97.4,102,115,103,109,102,105
C[C@H]1C[C@@H]2[C@H]([C@@H](O)C[C@@]3(C)[C@H]2CC[C@]3(O)C(=O)CO)[C@@]2(C)C=CC(=O)C=C12 [Methylprednisolone],100% and 106%,103,110,103,95.8,98.8,99.8,107
"CC1(C)CCCC2(C)C1CCC1(C)OCCC12 (single isomer, unassigned; (-)) [(-)-Ambroxide]",94.6% and 94.5%,99.7,97.9,101,95.9,96.4,98,103
Nc1ncnc2c1ncn2C1OC(COP(=O)(O)OP(=O)(O)O)C(O)C1O (stereo not given),111% and 110%,107,91.2,90.7,101,95,96.3,99.9
COC(=O)[C@H](c1ccccc1Cl)N1CCc2sccc2C1 [Clopidogrel (Plavix)],98.2% and 98.5%,94.4,78.9,101,94.1,96.9,85.4,93.4
Nc1c(CC(=O)O)cccc1C(=O)c1ccc(Br)cc1 [Bromfenac Sodium],106% and 105%,97.3,105,98.3,102,102,107,104
COc1cc2c(cc1Cc1cccc(Cl)c1F)c(=O)c(C(=O)O)cn2[C@H](CO)C(C)C [Elvitegravir (GS-9137)],52% and 50.4%,45.1,40.2,39.1,57.3,35,12.9,15.9
